{"source": "PubChem BioAssay (NCATS)", "note": "Inconclusive results are not listed. A call without a number means that no potency is given here. Active and inactive are the calls of the source. Calls follow the shape of the full dose curve."}
{"assay": "Validation screen for inhibitors of Lassa infection (AID 463096)", "details": "Lassa virus infection, cell-based; series mostly up to 46.1 µM"}
{"smiles": "O=[N+]([O-])c1ccc(CSc2ncnc3c2ncn3[C@@H]2O[C@H](CO)[C@H](O)[C@H]2O)cc1", "Potency": "inactive"}
{"smiles": "Nc1ccn([C@@H]2O[C@H](CO)[C@@H](O)[C@@H]2O)c(=O)n1", "Potency": "inactive"}
{"smiles": "CCCCCCCCCCCCCCC/C=C/[C@@H](O)[C@H](NC(=O)CCCCCCCCCCCCC)OC", "note": "(tested in a mixture with another compound)", "Potency": "inactive"}
{"smiles": "COc1cc2c(cc1OC)C(c1ccccc1)CN(C)CC2", "note": "(stereo not drawn)", "Potency": "inactive"}
{"smiles": "O=C(O)CC[C@H](NC(=O)c1ccccc1C(=O)O)C(=O)O", "Potency": "inactive"}
{"smiles": "CCCCCCCCCCCCC/C=C/[C@@H](O)[C@@H](N)CO", "Potency": "inactive"}
{"smiles": "NCC1OC(O[C@@H]2[C@H](O)[C@@H](OC3C(O)C(N)CC(N)C3OC3OC(CO)C(O)C(O)C3N)O[C@@H]2CO)C(N)C(O)C1O", "note": "(stereo partly drawn)", "Potency": "inactive"}
{"smiles": "NC(=S)c1ccc[n+]([C@@H]2O[C@@H](COP(=O)([O-])OP(=O)(O)OC[C@H]3O[C@@H](n4cnc5c(N)ncnc54)[C@H](OP(=O)(O)O)[C@H]3O)C(O)C2O)c1", "note": "(stereo partly drawn)", "Potency": "inactive"}
{"smiles": "COc1c2c(nc3ccccc13)OC(C(C)(O)CO)C2", "note": "(stereo not drawn)", "Potency": "inactive"}
{"smiles": "Nc1ncnc2c1ncn2[C@@H]1O[C@H](CO)[C@H](O)[C@H]1O", "Potency": "inactive"}
{"smiles": "CC(N)=NCCCC(N)C(=O)O", "note": "(stereo not drawn)", "Potency": "inactive"}
{"smiles": "CSc1nc(N)c2ncn([C@@H]3O[C@H](COP(=O)(O)OP(=O)(O)OP(=O)(O)O)[C@H](O)[C@H]3O)c2n1", "Potency": "inactive"}
{"smiles": "CN(C)C1C(=O)C(C(N)=O)=C(O)[C@@]2(O)C(=O)C3=C(O)c4c(O)ccc(Cl)c4[C@@H](O)C3C[C@@H]12", "note": "(stereo partly drawn)", "Potency": "inactive"}
